Source: PubChem BioAssay (NCATS)
Unmarked numbers belong to inactive results. Results filed as inconclusive are left out. A call without a number means that no potency is given here. Active and inactive are the calls of the source. Unless noted, the call rests on the fitted dose curve; in most records, active means well fitted curve in the direction sought with a large enough effect; inconclusive means small, poorly fitted or top-dose-only effect, or another doubt; inactive means no such curve, though single readings can be large; an effect the other way counts as inactive or inconclusive.

Legend:
[1] = Cell Viability - MRC5 (AID 434; calls by dose curve;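 further: potency means the concentration at half of the fitted maximal effect; cells exposed to compound for 40 hours at 37 °C; potency reflects cytotoxicity seen as loss of intracellular ATP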); conditions: MRC5 lung fibroblast viability, qHTS
Summary of the method: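 qHTS cytotoxicity in human lung fibroblast MRC5 cells; 40 hr treatment, 37 °C; cellular ATP by luciferase luminescence; DMSO = 0%, 100 uM tamoxifen = 100% inhibition; Hill-fit AC50.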

[2] = Cellular Toxicity (caspase-3) HepG2 (AID 654); conditions: HepG2 caspase-3 activation, luminescence; series mostly up to 92.2 µM; further: potency means the concentration at half of the fitted maximal effect;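 on caspase-3 activation: cells exposed to compound for 16 hours before reading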
Summary of the method: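 HepG2 cells (1500/well) in complete medium were treated with compounds for 16 hr at 37 °C. Caspase-3/7 activity was then read as luminescence from peptide-aminoluciferin cleavage. AC50 came from Hill fits, normalized to DMSO and 100 uM tamoxifen.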

[3] = Cellular Toxicity (caspase-3) HUV-EC-C (AID 656); conditions: HUV-EC-C cells, caspase-3 activation (apoptosis); series mostly up to 92.2 µM; further: potency means the concentration at half of the fitted maximal effect
Summary of the method: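 HUV-EC-C endothelial cells, 1000/well, were pre-incubated 5 hr at 37°C, then exposed to compounds for 16 hr at 37°C. Caspase-Glo 3/7 luminescence was read after 20 min at room temperature. AC50 came from Hill fits, normalized to DMSO and 100 uM tamoxifen.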

[4] = Cellular Toxicity (caspase-3) BJ (AID 658); conditions: BJ fibroblasts, luminescence; Potency: caspase-3 activation; series mostly up to 91.7 µM
Summary of the method: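 Readout: Caspase-Glo 3/7 luminescence increase in BJ cells after 16 hr treatment at 37 °C. Staurosporine and tamoxifen served as positive controls; AC50 values came from Hill modelling of data normalized to DMSO and 10 uM staurosporine.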

[5] = Cellular Toxicity (caspase-3) MRC-5 (AID 659); conditions: MRC-5 cells, luminescence, normalized: DMSO 0%, 10 µM staurosporine 100%; series mostly up to 91.7 µM
Summary of the method: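 Concentration-dependent caspase 3/7 activation is measured in human normal lung fibroblasts (MRC-5) following 16-hour treatment. AC50 values come from standard Hill-equation modeling of luminescence normalized to DMSO and 10 uM staurosporine.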

[6] = Cellular Toxicity (caspase-3) H-4-II-E (AID 663); conditions: H-4-II-E rat hepatoma; Potency: caspase-3 activation; series mostly up to 92.2 µM; further: potency means the concentration at half of the fitted maximal effect;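 on caspase-3 activation: cells exposed to compound for 16 hr before readout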
Summary of the method: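 Apoptosis induction is scored as increased luminescence from caspase 3/7 substrate cleavage in rat hepatoma H-4-II-E cells exposed to compound for 16 hr. Activity is scaled between DMSO and 100 uM tamoxifen.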

[7] = Cellular Toxicity (caspase-3) Renal Proximal Tubule (AID 667); conditions: renal proximal tubule cells, primary cells freshly taken from rat; Potency: caspase-3 activation; series mostly up to 91.7 µM;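 further: cells exposed to compound for 16 hours at 37 °C before detection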; further: potency means the concentration at half of the fitted maximal effect
Summary of the method: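 Primary rat proximal tubule cells, 1000/well, 5 h plating at 37 °C, then compound 16 h at 37 °C. Caspase-Glo 3/7 reagent, 1 h RT, luminescence. Normalized to DMSO (basal) and 10 uM staurosporine (100%); Hill-fit AC50.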

[8] = MultiTox-Fluor Cytotoxicity Assay - LYMP1-003 - Dead Cells (AID 961); conditions: LYMP1-003 lymphoblastoid cells, dead-cell protease fluorescence; series mostly up to 92.2 µM; further: nearly all actives have a fitted effect of over 70% in size; further: potency means the concentration at half of the fitted maximal effect
Summary of the method: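 LYMP1-003 human lymphoblastoid cells (2500/well) exposed to compound 16 h at 37 C in complete medium; dead-cell protease read with bis-AAF-R110 fluorescence (Ex/Em 485/520) after 60 min at room temperature. Normalized to DMSO and 15 uM tetraoctylammonium bromide; AC50 from Hill fit.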

[9] = Cell Viability - LYMP1-003 - Assay at 24 hr (AID 963); conditions: LYMP1-003 lymphoblastoid cell viability; series mostly up to 92.2 µM; further: potency means the concentration at half of the fitted maximal effect
Summary of the method: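 Human lymphoblastoid LYMP1-003 cells (2500/well) were rested 5 hr at 37 C, then exposed to compounds in complete medium for 24 hr at 37 C. Cellular ATP was quantified by CellTiter-Glo luminescence, and AC50 values came from Hill fits of concentration-response data.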

[10] = Cell Viability - LYMP1-002 - Assay at 24 hr (AID 993); conditions: LYMP1-002 lymphoblastoid cells viability; series mostly up to 92.2 µM; further: potency means the concentration at half of the fitted maximal effect
Summary of the method: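 Human lymphoblastoid LYMP1-002 cells, 2500/well in complete medium, were treated with compounds for 24 h at 37 C; intracellular ATP was read by CellTiter-Glo luminescence. AC50 values came from Hill-equation fits of qHTS concentration-response data.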

[11] = qHTS Assay for Identification of Small Molecule Inducers of Hypoxia Response (AID 2120; active means well fitted curve in the direction sought with a large enough effect in the signal ratio, with a control signal flat, not every such curve was filed as active; the % refers to the signal ratio); conditions: hypoxia response reporter cells, beta-lactamase ratio readout; series mostly up to 104 µM
Summary of the method: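 HRE-beta-lactamase reporter in CellSensor HRE-bla ME-180 cells, 2500 cells/well in Opti-MEM with 0.5% dialyzed FBS; compounds tested as titration series, 17 h at 37 degrees C. CCF4 substrate 2.5 h at room temperature; AC50 from 460/530 nm ratio.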

[12] = target: Peroxisome proliferator-activated receptor alpha (Homo sapiens) (UniProt Q07869); assay: qHTS assay for small molecule agonists of the peroxisome proliferator-activated receptor alpha (PPARalpha) signaling pathway (AID 651778); conditions: PathHunter PPARalpha complementation, chemiluminescence, 6 h; max response: active compounds read high; further: potency means the concentration at half of the fitted maximal effect
Summary of the method: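 Chemiluminescence from complemented enzyme reported PPARalpha activation in cells after 6 hr of compound treatment at 37 C. The detection reagent was incubated for 60 min at room temperature, and compounds were scored as agonists.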

[13] = qHTS assay for cell viability of the p53RE-bla HCT-116 cell line (AID 743292); conditions: p53RE-bla HCT-116 viability, ATP luminescence, 16 h; series mostly up to 95 µM; further: nearly all actives have a fitted effect of over 55% in size; further: potency means the concentration at half of the fitted maximal effect
Summary of the method: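 HCT-116 p53RE-bla cells seeded 4,000/well; 5 h at 37 C; compound (DMSO) added; 16 h at 37 C; CellTiter-Glo added, 30 min RT; luminescence read.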

[14] = Cellular Toxicity (caspase-3) SHSY5Y (AID 657); conditions: SH-SY5Y caspase-3 activation; series mostly up to 91.7 µM
Summary of the method: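 SH-SY5Y human neuroblastoma cells (1500/well) were treated with compounds for 16 h at 37 °C, then Caspase-Glo 3/7 luminescence was read after 1 h at room temperature. Data normalized to DMSO and 10 uM staurosporine; AC50 from Hill fits.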

[15] = Cellular Toxicity (caspase-3) Mesangial (AID 660); conditions: mesangial cells, normalized: DMSO 0%, 100 µM tamoxifen 100%; series mostly up to 91.7 µM;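 further: cells exposed to compound for 16 h before the caspase read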
Summary of the method: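 Human renal glomerular mesangial cells (1000/well) were treated with compounds for 16 h at 37 °C in complete medium, then caspase 3/7 activity was read by Caspase-Glo luminescence. Data were normalized to DMSO and 100 uM tamoxifen; AC50 from Hill fits.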

[16] = Cellular Toxicity (caspase-3) SK-N-SH (AID 661); conditions: SK-N-SH caspase-3 activation, qHTS, DMSO as zero, staurosporine as full; series mostly up to 91.7 µM
Summary of the method: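 SK-N-SH human neuroblastoma cells (1500/well) were treated with compounds for 16 hr at 37 °C in complete medium; caspase 3/7 activity was read by Caspase-Glo luminescence. AC50 came from Hill fits of data normalized to DMSO and 10 uM staurosporine.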

[17] = Cellular Toxicity (caspase-3) Hek293 (AID 664); conditions: HEK293 caspase-3 activation, DMSO = 0%, 100 µM tamoxifen = 100%; at 92.2 µM (top of the series);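 further: cells exposed to compound for 16 h at 37 °C before readout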
Summary of the method: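 HEK293 cells were exposed to compounds in complete medium for 16 hr at 37 °C, then caspase-3/7 activity was read by Caspase-Glo 3/7 luminescence after 20 min at room temperature. Data normalized to DMSO and 100 uM tamoxifen; AC50 from Hill fits.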

[18] = Cellular Toxicity (caspase-3) N2a (AID 665); conditions: N2a cells, luminescence, normalized: DMSO 0%, 10 µM staurosporine 100%; series mostly up to 92.2 µM;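 further: compound exposure lasted 16 h at 37 °C before readout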
Summary of the method: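 Mouse N2a neuroblastoma cells (1500/well) were treated with compounds for 16 h at 37 °C, then caspase-3/7 activity was read by Caspase-Glo luminescence after 1 h at room temperature. Data were normalized to DMSO and 10 uM staurosporine; AC50 from Hill fits.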

[19] = MultiTox-Fluor Cytotoxicity Assay - LYMP1-001 - Dead Cells (AID 946); conditions: LYMP1-001 lymphoblastoid cells, dead-cell protease fluorescence; series mostly up to 92.2 µM
Summary of the method: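 LYMP1-001 lymphoblastoid cells (2500/well) treated 16 h at 37 C. Dead-cell protease cleavage of bis-AAF-R110 read at Ex/Em 485/520. Normalized to DMSO and 15 uM tetraoctylammonium bromide; AC50 from Hill fits.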

[20] = MultiTox-Fluor Cytotoxicity Assay - LYMP1-003 - Live Cells (AID 962); conditions: LYMP1-003 lymphoblastoid cells, MultiTox-Fluor live-cell protease fluorescence; series mostly up to 92.2 µM;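 further: cytotoxic hits lower the live-cell protease signal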
Summary of the method: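 LYMP1-003 human lymphoblastoid cells (2500/well) in complete medium were preincubated 5 hr at 37 C, then exposed to compounds for 16 hr at 37 C. Live-cell protease cleavage of GF-AFC read by fluorescence (Ex/Em 405/510); AC50 from Hill fits.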

Chain of Peroxisome proliferator-activated receptor alpha (Homo sapiens) (Q07869 whole entry, looked up): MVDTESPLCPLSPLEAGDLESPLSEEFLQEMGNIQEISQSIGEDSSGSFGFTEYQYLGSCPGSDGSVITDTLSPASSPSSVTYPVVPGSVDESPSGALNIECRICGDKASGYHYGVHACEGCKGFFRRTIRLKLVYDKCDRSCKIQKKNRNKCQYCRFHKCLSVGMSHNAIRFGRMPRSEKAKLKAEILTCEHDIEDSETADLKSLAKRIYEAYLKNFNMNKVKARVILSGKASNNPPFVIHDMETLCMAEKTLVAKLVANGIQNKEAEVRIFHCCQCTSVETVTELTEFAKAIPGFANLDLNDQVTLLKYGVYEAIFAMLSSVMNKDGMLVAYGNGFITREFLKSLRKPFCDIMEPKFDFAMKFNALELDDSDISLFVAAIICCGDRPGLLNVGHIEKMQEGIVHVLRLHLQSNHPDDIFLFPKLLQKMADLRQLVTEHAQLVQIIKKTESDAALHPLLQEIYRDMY

For CC1=C(/C=C/C(C)=C/C=C/C(C)=C/C=O)C(C)(C)CCC1, the Potency [1] was 33.4 µM (active), the Potency [2] was 63.1 µM (active) and the Potency [3] was 39.8 µM (active). For the same compound, the Potency [4] was “inactive”, the outcome [5] was “inactive” and the Potency [6] was 31.6 µM (active). The Potency [7] was 31.6 µM (active), the Potency [8] was 50.1 µM (active) and the Potency [9] was 50.1 µM (active). For the same compound, the Potency [10] was 50.1 µM (active), the Potency [11] was “inactive” and the max response [12] was -2.8%. The Potency [13] was 50.1 µM (active).

With CCCCCCCCOc1ccc(C(=O)O)cc1 the Potency [1] was greater than 92 µM, the Potency [2] was “inactive” and the Potency [3] was “inactive”. For the same compound, the Potency [14] was “inactive”, the Potency [4] was “inactive” and the outcome [5] was “inactive”. The outcome [15] was “inactive”, the outcome [16] was “inactive” and the Potency [6] was “inactive”. The caspase-3 activation [17] was -2.79%, the outcome [18] was “inactive” and the Potency [7] was “inactive”. For the same compound, the Potency [19] was “inactive”, the Potency [8] was “inactive” and the Potency [20] was “inactive”. The Potency [9] was “inactive”, the Potency [10] was “inactive” and the Potency [11] was “inactive”. For the same compound, the Potency [12] was 7.08 µM (active) and the Potency [13] was “inactive”.

For O=C(Cl)c1ccc([N+](=O)[O-])cc1, the Potency [1] was greater than 92 µM, the Potency [2] was “inactive” and the Potency [3] was “inactive”. For the same compound, the Potency [14] was “inactive”, the Potency [4] was “inactive” and the outcome [5] was “inactive”. The outcome [15] was “inactive”, the outcome [16] was “inactive” and the Potency [6] was “inactive”. For the same compound, the caspase-3 activation [17] was -0.0349%, the outcome [18] was “inactive” and the Potency [7] was “inactive”. For the same compound, the Potency [19] was “inactive”, the Potency [8] was “inactive” and the Potency [20] was “inactive”. For the same compound, the Potency [9] was “inactive”, the Potency [10] was “inactive” and the Potency [11] was “inactive”. For the same compound, the max response [12] was -4.65% and the Potency [13] was “inactive”.

With C/C=C/C=C/C=O the Potency [1] was greater than 92 µM, the Potency [2] was “inactive” and the Potency [3] was “inactive”. The Potency [14] was “inactive”, the Potency [4] was “inactive” and the outcome [5] was “inactive”. The outcome [15] was “inactive”, the outcome [16] was “inactive” and the Potency [6] was “inactive”. For the same compound, the caspase-3 activation [17] was 29%, the outcome [18] was “inactive” and the Potency [7] was “inactive”. The Potency [19] was “inactive”, the Potency [20] was “inactive” and the Potency [9] was “inactive”. For the same compound, the Potency [10] was “inactive”, the Potency [11] was “inactive” and the max response [12] was -0.84%. For the same compound, the Potency [13] was “inactive”.

In the case of Cc1cc(=O)oc2cc(O)cc(O)c12, the Potency [1] is reported as greater than 92 µM, the Potency [2] is reported as “inactive” and the Potency [3] is reported as “inactive”. The Potency [14] was “inactive”, the Potency [4] was “inactive” and the outcome [5] was “inactive”. The outcome [15] was “inactive”, the outcome [16] was “inactive” and the Potency [6] was “inactive”. The caspase-3 activation [17] was -0.488%, the outcome [18] was “inactive” and the Potency [7] was “inactive”. For the same compound, the Potency [19] was “inactive”, the Potency [8] was “inactive” and the Potency [20] was “inactive”. The Potency [9] was “inactive”, the Potency [10] was “inactive” and the Potency [11] was “inactive”. For the same compound, the max response [12] was 0.255% and the Potency [13] was “inactive”.

For CC(=O)Nc1cccc(C)c1, the Potency [1] was greater than 92 µM, the Potency [2] was “inactive” and the Potency [3] was “inactive”. For the same compound, the Potency [14] was “inactive”, the Potency [4] was “inactive” and the outcome [5] was “inactive”. The outcome [15] was “inactive”, the outcome [16] was “inactive” and the Potency [6] was “inactive”. The caspase-3 activation [17] was -2.37%, the outcome [18] was “inactive” and the Potency [7] was “inactive”. The Potency [19] was “inactive”, the Potency [8] was “inactive” and the Potency [20] was “inactive”. The Potency [9] was “inactive”, the Potency [10] was “inactive” and the Potency [11] was “inactive”. The max response [12] was -3.01% and the Potency [13] was “inactive”.
